KKLEB tox: CF airway cell cytotoxicity counter-screen; KKLEB CF airway cells viability, ATPlite luminescence, overnight; active compounds read low; cells stimulated with P. aeruginosa culture filtrate; activity change (cytotoxicity), % at 5 µM; actives 0.36% (n = 360,000);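 active means corrected activity change at or below -50% at 5 µM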
CF NFkB block: cystic fibrosis NF-kB activation inhibition; KKLEB NF-kB-GFP reporter, PAF-induced, GFP fluorescence overnight; inhibition, % at 5 µM; actives 0.86% (n = 360,000); AID 588850;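 active means at least 50% inhibition at 5 µM, scaled per plate between neutral and stimulator controls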;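 further: PAF is a Pseudomonas aeruginosa culture filtrate used as stimulus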
LGR2 antag: Drosophila LGR2 receptor signaling inhibition; inhibition, % at 9.99 µM; actives 0.35% (n = 380,000); HEK293 LGR2, CRE-luciferase, bursicon-stimulated, 4 h;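 active means drop in luminescence signal, shown as inhibition above about 50% in the replicate tests, limit read from the data, passing the limit was not always enough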;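 further: agonist challenge used bursicon conditioned medium at about half maximal strength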
HIF-2a block: blocks HIF-2a reporter activity. actives 0.72% (n = 360,000). 786-0 RCC cells HIF-2a reporter, luciferase luminescence, overnight. inhibition, % at 18.8 µM;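 active means inhibition of the luminescence signal of 40% or more relative to plate controls, in a single-dose primary screen at 18.75 µM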
TWEAK Fn14 block: TWEAK-Fn14 signaling inhibition; TWEAK-stimulated Fn14 reporter cells, luciferase luminescence, 8 h; inhibition, % at 10 µM; actives 2% (n = 360,000); in the data active means inhibition above about 50%
iPSC survival up: hiPSC single-cell survival enhancement; ATPlite luminescence; 100% = ROCK inhibitor wells, 0% = DMSO; survival enhancement, % at 20 µM; actives 0.044% (n = 360,000); AID 602274; in the data active means survival enhancement above about 18%;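 further: cells exposed to compounds for 16 hours before the ATP read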
Numbers stand for hits; - = inactive; . = no result shown. Rows were chosen to be rich in hits. Some 2.3% of all compounds tested hit in one or more screens of this group.

SMILES | KKLEB tox | CF NFkB block | LGR2 antag | HIF-2a block | TWEAK Fn14 block | iPSC survival up
c1ccc(N2CCN(c3nc4cc5c(cc4s3)OCO5)CC2)cc1 | - | - | . | - | - | -
O=C(C[C@H]1CC[C@H]2[C@@H](COC[C@H](O)CN2Cc2cccc(-c3ccncc3)c2)O1)N1CCCCC1 | . | . | - | . | . | .
Cc1cc(C(=O)COC(=O)c2ccc[nH]c2=O)c(C)n1C | - | - | - | - | - | -
O=C(Nc1ccn(Cc2ccccc2F)n1)c1ccc(COc2ccccc2Cl)cc1 | - | - | . | - | 62 | -
CN(C)CC(=O)Nc1ccc2c(c1)[C@H]1C[C@@H](CC(=O)N3CCc4ccccc4C3)O[C@H](CO)[C@H]1O2 | . | . | - | . | . | .
Cc1ccc([N+](=O)[O-])cc1NC(=O)c1ccc2c(c1)OCO2 | - | - | - | - | - | -
O=C(CN1CCN(S(=O)(=O)c2ccccc2)CC1)NC(=O)NCc1ccco1 | - | - | - | - | 94 | -
CN(C)CC(=O)Nc1ccc2c(c1)[C@@H]1C[C@H](CC(=O)N(C)C)O[C@H](CO)[C@@H]1O2 | . | . | - | . | . | .
Cc1cccnc1CCNC(=O)c1ccc(OC2CCN(Cc3ccccn3)CC2)cc1 | - | - | - | - | 55 | -
COc1ccccc1N(C)S(=O)(=O)c1ccc(C(=O)OCC(=O)c2c[nH]c3ccccc23)cc1 | - | - | - | - | 51 | -
O=C(Nc1ccc(F)cc1)N[C@H]1CC[C@H](CC(=O)N2CCOCC2)O[C@@H]1CO | . | . | - | . | . | .
CC(C)(O)C#Cc1cccc(-c2nc(C(=O)N3CCN(Cc4ccccc4)CC3)cc3c2[C@@H](CCO)N(S(=O)C(C)(C)C)C3)c1 (some centres not stated) | . | . | - | . | . | .
Cc1ccc(OCc2nnc(SCC(=O)Nc3sc(C)c(C)c3C#N)n2C)cc1 | - | - | . | - | 52 | -
CC1OC2CC(=O)OC2C2=C1C(=O)c1c(O)cccc1C2=O (configuration not stated) | -83 | 91 | 100 | 90 | 107 | -
C[C@H](CO)N1C[C@H](C)[C@H](CN(C)S(=O)(=O)c2ccc(C(F)(F)F)cc2)OCc2ccccc2-c2c(n(C)c3ccccc23)C1=O | . | . | 53 | . | . | .
O=C(Nc1nc2ccccc2[nH]1)C1CC(=O)N(c2ccc3c(c2)OCCO3)C1 (configuration not stated) | - | - | . | - | 69 | -
CCOc1ccc(-c2c(C(=O)N/N=C/c3c[nH]c4ccccc34)nnn2-c2nonc2N)cc1 | - | - | - | - | 58.2 | -
Cc1ccc(S(=O)(=O)N(C)C[C@H]2Oc3c(cccc3N(C)C)C(=O)N([C@@H](C)CO)C[C@@H]2C)cc1 | . | . | 59 | . | . | .
CCc1nc2ccccc2c(C(=O)OCC(=O)Nc2cccc(S(=O)(=O)N3CCOCC3)c2)c1C | - | - | . | - | 97 | -
COc1cccc(CNC(=O)C[C@@H]2CC[C@@H](NC(=O)C3CC3)[C@@H](CO)O2)c1 | . | . | - | . | . | .
COc1ccc(C(=O)c2sc(Nc3ccccc3F)nc2N)cc1 | - | - | - | - | - | -
C[C@@H]1CN([C@H](C)CO)C(=O)c2cc(NC(=O)CCN3CCOCC3)ccc2O[C@@H]1CN(C)C(=O)Nc1cccc2ccccc12 | . | . | - | . | . | .
COc1ccc(N2C(=O)c3ccccc3C2=O)cc1 | - | - | - | - | - | -
C[C@H]1CN([C@@H](C)CO)C(=O)c2cc(NC(=O)CCCN(C)C)ccc2O[C@H]1CN(C)C(=O)NC1CCCCC1 | . | . | - | . | . | .
CO[C@H]1CN(C)C(=O)c2cc(NC(=O)C3CC3)ccc2OC[C@H](C)N(C(=O)CN2CCOCC2)C[C@H]1C | . | . | - | . | . | .
SMILES | KKLEB tox | CF NFkB block | LGR2 antag | HIF-2a block | TWEAK Fn14 block | iPSC survival up
CC(C)(C)c1ccc(Oc2ccc(N)cn2)cc1 | - | - | - | 77 | - | -
CO[C@H]1CN(C)C(=O)c2cc(NS(C)(=O)=O)ccc2OC[C@@H](C)N(Cc2cccnc2)C[C@H]1C | . | . | - | . | . | .
CO[C@H]1CN(C)C(=O)c2cc(NC(=O)c3ccc(F)cc3)ccc2OC[C@@H](C)N(C(=O)c2ccc(F)cc2)C[C@@H]1C | . | . | - | . | . | .
Cc1ccc(S(=O)(=O)N(C)C[C@H]2Oc3c(cccc3N(C)C)C(=O)N([C@H](C)CO)C[C@@H]2C)cc1 | . | . | - | . | . | .
CCCCC1C(=O)CC[C@H]2[C@@H]1CC(=O)[C@@H]2C/C=C\CCCC(=O)O (some centres not stated) | -100 | - | . | - | - | -
COc1ccc(CN(C)C[C@@H]2OCCCC[C@@H](C)Oc3ccc(NS(=O)(=O)c4c(C)noc4C)cc3C(=O)N([C@H](C)CO)C[C@@H]2C)cc1 | . | . | - | . | . | .
Cc1cccc(C(O)C(O)c2cccc(C)n2)n1 (configuration not stated) | - | - | - | - | - | -
CC(=O)c1c(C)[nH]c(C(=O)OCC(=O)Nc2cccc(S(=O)(=O)N3CCCC3)c2)c1C | - | - | - | - | 65.0 | -
Oc1cccc2ccc(/C=C/c3ccccc3Br)nc12 | - | - | - | - | 56 | -
CC(C)(C)c1ccc(C(=O)NCCOc2ccccc2)cc1 | - | - | 62 | - | 89 | -
COc1ccc(S(=O)(=O)N[C@@H]2C=C[C@@H](CC(=O)NCCc3ccncc3)O[C@@H]2CO)cc1 | . | . | - | . | . | .
CCc1ccc(N(CC(=O)NC(C)(C)CC)C(=O)CCC(=O)Nc2nccs2)cc1 | - | - | - | - | - | -
COc1ccc(O)c(C=Nc2cc(NC(C)=O)c(Cl)cc2Cl)c1 | - | - | . | - | - | -
O=[N+]([O-])c1ccc(-c2nc(Nc3cccc(O)c3)c3ccccc3n2)cc1 | - | - | - | - | 80.4 | -
COc1ccc(NC(=O)Nc2nnc(-c3cccs3)s2)cc1 | - | - | - | - | - | -
CC1(C)Cc2c(C#N)c(SCC(=O)c3ccccc3)nc(N3CCOCC3)c2CS1 | - | - | . | - | - | 20
CC(C)NC(=O)N(C)C[C@H]1OCCCC[C@H](C)Oc2ccc(NC(=O)Nc3ccc(F)cc3)cc2C(=O)N([C@H](C)CO)C[C@@H]1C | . | . | - | . | . | .
O=C(Oc1ccc(/C=N/n2cnnc2)cc1)c1cccc([N+](=O)[O-])c1 | - | - | 73 | - | - | -
Cc1c(C)c2ccc(OCC(=O)Nc3nccs3)cc2oc1=O | - | - | 55.5 | - | 90.5 | -
CN(C)c1ccc(CC(=O)N2CCCC(c3cc(C(=O)Nc4ccccc4)no3)C2)cc1 (configuration not stated) | - | - | - | - | 71 | -
COc1ccc(S(=O)(=O)N2C[C@@H](O)COC[C@@H]3O[C@H](CC(=O)N(C)C)CC[C@H]32)cc1 | . | . | - | . | . | .
CN(c1ccccc1)S(=O)(=O)c1ccc(NC(=O)c2ccc(-c3ccccc3)cc2)cc1 | - | - | - | - | 54 | -
Cc1noc(NS(=O)(=O)c2ccc(N/C=C/C(=O)c3ccc(F)cc3)cc2)c1C | - | - | - | - | 57 | -
Cc1ccccc1CN(C)C1CCN(C)CC1 | - | - | - | - | 110 | -
O=S(=O)(N[C@@H]1CC[C@@H](CCn2cc(-c3cccnc3)nn2)O[C@H]1CO)c1ccccc1 | . | . | - | . | . | .
Cc1nc2ccc(NC(=O)c3cc(S(=O)(=O)N(C)c4ccccc4)ccc3Cl)cc2s1 | - | - | - | - | - | -
CC(=O)c1c(OC(=O)c2ccccc2Br)ccc2c(C)cc(=O)oc12 | - | - | - | - | 54.3 | -
Nc1c(C(O)(C(F)(F)F)C(F)(F)F)cc(C(O)(C(F)(F)F)C(F)(F)F)c2ccccc12 | - | - | . | 41 | - | -
O=C(NCCC1=CCCCC1)C1CCN(S(=O)(=O)N2CCCC2)CC1 | - | - | - | - | - | -
